ST2 inh: inhibitors of human ST2 (IL1RL1) binding to IL-33, primary screen, biochemical, AlphaLISA. Interleukin-1 receptor-like 1 (Homo sapiens), Q01638. AlphaLISA ST2-Fc/biotin-IL-33 interaction, 1 h. inhibition, % for hits at 17 µM. 2.3% of 78,000 active; in the data active = inhibition above about 30%
Target sequence (Q01638 whole entry, looked up): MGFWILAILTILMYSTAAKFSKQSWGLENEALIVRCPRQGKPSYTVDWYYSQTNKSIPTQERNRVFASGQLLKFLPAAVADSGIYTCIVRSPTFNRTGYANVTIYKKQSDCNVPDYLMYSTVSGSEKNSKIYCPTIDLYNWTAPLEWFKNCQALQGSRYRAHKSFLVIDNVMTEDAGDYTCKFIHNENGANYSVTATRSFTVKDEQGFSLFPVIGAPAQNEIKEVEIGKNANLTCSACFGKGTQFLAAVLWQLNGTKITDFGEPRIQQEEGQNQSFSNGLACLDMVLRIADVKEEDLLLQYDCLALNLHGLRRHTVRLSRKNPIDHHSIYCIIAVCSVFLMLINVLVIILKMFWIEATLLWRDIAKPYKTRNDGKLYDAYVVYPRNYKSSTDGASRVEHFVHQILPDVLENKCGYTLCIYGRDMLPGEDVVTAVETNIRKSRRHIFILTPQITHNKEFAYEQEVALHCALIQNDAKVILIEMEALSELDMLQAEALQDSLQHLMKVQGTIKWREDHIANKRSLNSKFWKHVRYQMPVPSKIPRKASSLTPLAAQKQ
An asterisk follows results filed as active; i = inactive. The full list was thinned out, with hits kept by preference.

SMILES	ST2 inh
O=[N+]([O-])c1cccc(C=Nc2nnc(-c3ccccc3)s2)c1	i
CCN(CC)c1ccc(NC(=O)c2ccccc2Br)c(C)c1	i
CC(=O)n1c2ccccc2c2cc([N+](=O)[O-])ccc21	i
O=C(c1cccc(N2CCNC2=O)c1)N1CCCC(CCc2ccc(F)cc2)C1 (configuration not stated)	i
COc1cc(OC)c(OC)cc1CN1CCN(c2ccc(F)cc2)CC1	i
Cc1cccc(NS(=O)(=O)c2ccc(CC(C)C)cc2)c1	i
COc1cc(NC(=O)c2ccc([N+](=O)[O-])cc2)c(OC)cc1NC(C)=O	i
COc1ccc(OC)c(N2C(=O)CC(N3CCN(c4ccc(F)cc4)CC3)C2=O)c1 (configuration not stated)	31.0%*
CN(CCNC(=O)C1CCCN1c1nnc(N2CCCC2=O)s1)C1CCCCC1 (configuration not stated)	i
C=CCOc1ccc(C=Nc2ccc(Cl)cc2)cc1	i
CCOc1cccc(C(=O)Nc2ccc(C)cc2[N+](=O)[O-])c1	i
Clc1ccc(-c2nnc3ccc(Cl)nn23)cc1	i
CCC(=O)N1CCc2cc(Br)cc(S(=O)(=O)CCC(=O)NCCC(C)C)c21	i
Cc1ccc(C(c2sc3nc(C)nn3c2O)N2CCc3ccccc3C2)cc1 (configuration not stated)	i
O=c1c2c(-c3ccc(Br)cc3)csc2ncn1-c1ccccc1	i
CCC(=O)OCCNc1cc(C)c2noc3c2c1C(=O)c1ccccc1-3	33.0%*
CN(Cc1cc(C2CC2)on1)Cc1cc2n(n1)CCNC2	i
Cc1ccc(C2(O)CCN(c3noc(C4CC4)n3)CC2)nc1	i
CCOc1cc(/C=C2/SC(=Nc3ccccc3)NC2=O)ccc1OC	i
CC(=O)c1ccc(NC(=O)O[C@@H]2CO[C@H]3[C@@H]2OC[C@@H]3NC(=O)Nc2cccc(C#N)c2)cc1	i
COc1ccc(-c2csc(/C(C#N)=C/c3cccs3)n2)cc1	50.0%*
O=C1OC(c2cccc([N+](=O)[O-])c2)=N/C1=C\c1cccc(I)c1	i
COc1ccc(CCNc2oc(COc3ccccc3C)nc2C#N)cc1OC	38.0%*
CCN1CCN(c2nc3c(c(=O)[nH]c(=O)n3C)n2CCSc2ncccn2)CC1	i
COc1cccc(N2CCC(N3CCCC(N4CCN(c5ccccc5C)CC4)C3)CC2)c1 (configuration not stated)	i
SMILES	ST2 inh
N#C/C(=C\c1ccccc1)c1nc(-c2ccccc2)cs1	65.0%*
COc1ccc(Cl)cc1NC(=O)c1coc(=O)c2ccccc12	i
COc1cc(OC)c(NC(=O)CSc2cc(=O)n(C)c3ccccc23)cc1Cl	i
O=C(CN1CCCC1)N1c2ccccc2Sc2ccc(C(F)(F)F)cc21	i
COc1cccc(NC(=O)C2CCN(c3ccc(-c4cccs4)nn3)CC2)c1	i
Fc1cccc(-c2nnc3n2N=C(c2ccc(Cl)s2)CS3)c1	30.0%*
COc1cc(C(=O)Nc2c(C(=O)Nc3cccc(F)c3)oc3ccccc23)cc(OC)c1OC	i
Cc1cccc2nc3c(nc12)C(=O)c1ccccc1C3=O	32.0%*
O=C(N=c1scc(-c2ccccc2)n1-c1ccccc1)c1ccco1	i
CC(C)CSc1nnc2c(n1)[nH]c1ccccc12	32.0%*
C[C@H]1[C@@H]2[C@@H](O)C([C@H](C)C(=O)NCCN3CCOCC3)CC[C@@]2(C)CC[C@@H]1NC(=O)C1CCCCC1 (some centres not stated)	32.0%*
Cc1cccc(NC(=O)C2CCCC2)n1	i
CN1CCN(C2=NC(=O)/C(=C/c3cccs3)S2)CC1	i
COc1ccc2cc3cc(C(=O)NCC4CCCO4)sc3nc2c1 (configuration not stated)	i
O=C1NCCN2CCN(C(=O)c3ccc4c5c([nH]c4c3)CCCC5)CC12 (configuration not stated)	i
O=C1CC(N2CCCCCC2)C(=O)N1c1ccc(Br)cc1Br (configuration not stated)	i
O=C1C2CCCN2C(c2ccc(Cl)cc2Cl)N1c1nccs1 (configuration not stated)	i
COc1cc(N/C=C(/C#N)c2nc(-c3ccc(OC)c(OC)c3)cs2)c(OC)cc1Cl	40.0%*
Cc1ccc(-c2nnc3s/c(=C\c4ccc(Cl)cc4)c(=O)n23)cc1	i
COc1cc(NC(=O)/C=C/c2ccccc2)c2ncccc2c1	35.0%*
COc1ccccc1N1CCN(C2CCCN(Cc3nc4ccccc4n3C)C2)CC1 (configuration not stated)	i
O=C(NCC1(c2ccccc2)CCCC1)C1CCCN1S(=O)(=O)c1cccc2nsnc12 (configuration not stated)	i
Cc1[nH]c2ccccc2c(=O)c1CN1CCCCC1C (configuration not stated)	i
COc1ccc(S(=O)(=O)NC[C@H]2O[C@@H](CO)[C@@H](O)[C@H]2N2CCOCC2)cc1	i
CC1CC(C)CN(CCCNC(=O)c2cc(=O)[nH]c3ccc(S(=O)(=O)N4CCCC4)cc23)C1 (configuration not stated)	i
SMILES	ST2 inh
CCC1=C(c2ccc(OC)cc2)S(=O)(=O)N(CC(=O)NC(C)CCc2ccccc2)C1=O (configuration not stated)	i
Cc1ccc(N2C(=O)C3CCC(C)CC3C2=O)cc1Cl (configuration not stated)	i
COc1cc([N+](=O)[O-])ccc1NC(=O)c1cc(Br)ccc1OC	i
O=C(Nc1c(C(=O)Nc2cccc(F)c2)oc2ccccc12)c1ccc(F)cc1	i
CNC(=O)C(C)N(C)C(=O)Cc1sc(C)nc1C (configuration not stated)	i
O=[N+]([O-])c1ccccc1C=Nc1ccc2nc(-c3ccccc3)[nH]c2c1	i
Cc1cccc(C)c1N1C(=O)c2nccnc2C1=O	i
Cc1ccc(O)c(CCc2ccc(O)c(S(=O)(=O)O)c2)n1	i
Cc1ccc(CNC(=O)NCCc2nc3cccnc3n2Cc2ccc(C)cc2)cc1	i
CCN(CC)CCCNCc1ccc(OC)cc1OC	i
CC(C)CC(=O)Nc1ccc(NC(=O)c2cccs2)cc1	i
Cc1cc(C)c(C(=O)c2ccc(C(=O)N3CCOCC3)cc2)c(C)c1	i
Cc1[nH]c2c(Cl)cccc2c(=O)c1CN1CCCCC1C (configuration not stated)	i
CN(Cc1cccnc1)C(Cc1ccccc1)C1CCN(C(=O)C23CC4CC(CC(C4)C2)C3)CC1 (configuration not stated)	32.0%*
COc1ccc(C2=C/C(=C\c3ccc(C)o3)C(=O)O2)cc1	i
NS(=O)(=O)c1cccc(NC(=O)c2cc(I)ccc2Cl)c1	i
Cc1ccc(O)c(C=Nc2ccc(Br)c3cccnc23)c1	97.0%*
CCc1ccc(-c2nc(SCC(=O)NCc3ccco3)c(-c3ccc(F)cc3)[nH]2)cc1	i
CCC(=O)N1CCN(c2ccc(F)cc2[N+](=O)[O-])CC1	i
Cc1ccc(S(=O)(=O)N2CCN(S(C)(=O)=O)C2c2ccccc2)cc1 (configuration not stated)	i
Cc1nc(C)c(C(=O)N2CC[C@H](CO)[C@H](O)C2)s1	i
O=[N+]([O-])c1ccc(Nc2c[nH]c3ccccc23)cc1	42.0%*
COc1ccc(N2C(=O)C3CC(C)=C(C)CC3C2=O)cc1 (configuration not stated)	i

Source: PubChem (Paczesny and Yang Labs, IUPUI and University of Michigan)
